Records with an inconclusive call do not appear. Calls of active or inactive are those of the source. Calls follow the shape of the dose curve; as a rule, active = well fitted cell-killing curve with a large enough effect; inconclusive = small, poorly fitted or top-dose-only effect, or effect the other way; inactive = no such curve, though single readings can be large or run the other way.
Potency is read from the fitted curve at half-maximal effect.

The assay is described as follows: Quantitative High-Throughput drug screen in 47 multiple myeloma cell lines against the NCATS MIPE library collection: KMS12PE_JCRB cell viability assay (AID 1918972). Also: nearly all actives have a fitted effect of over 30% in size. The following applies: KMS12PE myeloma viability, CellTiter-Glo ATP, 48 h; series mostly up to 45.8 µM. The text has this:
PI: Beverly A. Mock Ph.D.
Laboratory of Cancer Biology and Genetics,
Center for Cancer Research, National Cancer Institute,
National Institute of Health, Bethesda, Maryland
Drug resistance and disease progression are common in multiple myeloma (MM) patients, underscoring the need for new therapeutic combinations. […] We hypothesized that effective combinations would reduce MYC expression and enhance p16 activity. […] These preclinical data identify potentially useful drug combinations for evaluation in drug-resistant MM and reveal potential mechanisms of combined drug sensitivity.
Described herein is the primary MIPE qHTS used to cherrypick compounds. Validated compounds were then further tested for potential synergistic activiy.
[1] Peat TJ, Gaikwad SM, Dubois W, Gyabaah-Kessie N, Zhang S, Gorjifard S, Phyo Z, Andres M, Hughitt VK, Simpson RM, Miller MA, Girvin AT, Taylor A, Williams D, D'Antonio N, Zhang Y, Rajagopalan A, Flietner E, Wilson K, Zhang X, Shinn P, Klumpp-Thomas C, McKnight C, Itkin Z, Chen L, Kazandijian D, Zhang J, Michalowski AM, Simmons JK, Keats J, Thomas CJ, Mock BA. Drug combinations identified by high-throughput screening promote cell cycle transition and upregulate Smad pathways in myeloma. Cancer Lett. 2023 Aug 1;568:216284. doi: 10.1016/j.canlet.2023.216284. Epub 2023 Jun 24. PMID: 37356470; PMCID: PMC10408729.
SEQUENCE No. (e.g., 1, 2, 3, etc.); […] (e.g., Cells, Incubation, Reagent, etc.); VALUE and DESCRIPTION.
1; Cells; 5 uL; white, solid bottom 1536-well Greiner assay plate.
2; Compounds; 23 nL; Kalypsis pin tool (Wako USA) equipped with a 1536-well pin head to transfer to the assay plates.
3; Incubation; 48 hours; 37C incubation.
4; Reagent;5uL; CellTiter Glo (Promega).
5; Detector; 425V; Luminescence; Viewlux PerkinElmer.
NOTES (numbers refer to Sequence numbers above)
1. The cell-based screening methods employed in this study were like those previously published. Briefly, the corresponding myeloma cell lines were screened in 1,536-well plates with 500 cells, 5-uL per well for inhibition of cell viability (assessed by measuring ATP levels with CellTiterGlo).
2. NCATS MIPE 4.0 library of approved and investigational drugs were added using the Kalypsis pin tool. Wells treated with DMSO only for 100% viability and media only wells for 0% viability were used as controls.
3. The assay plates were covered and incubated for 48 hours in a 37C, 5% CO2 incubator with controlled humidity.
4. After 48 hours, CellTilter-GloTM luminescent substrate mix (Promega) reagent was added to the assay plate and plates we incubated for 5 min at room temperature.
5. Signal was measured as median relative luminescence units on a ViewLux (PerkinElmer) multiplate reader.
[1] Heske CM, Davis MI, Baumgart JT, Wilson K, Gormally MV, Chen L, Zhang X, Ceribelli M, Duveau DY, Guha R, Ferrer M, Arnaldez FI, Ji J, Tran HL, Zhang Y, Mendoza A, Helman LJ, Thomas CJ. Matrix Screen Identifies Synergistic Combination of PARP Inhibitors and Nicotinamide Phosphoribosyltransferase (NAMPT) Inhibitors in Ewing Sarcoma. Clin Cancer Res. 2017 Dec 1;23(23):7301-7311. doi: 10.1158/1078-0432.CCR-17-1121. Epub 2017 Sep 12. PMID: 28899971; PMCID: PMC6636827.
`O=S(=O)(CC1CS1)c1ccc(Oc2ccccc2)cc1` (stereo not given): the Potency is 3720 nM (active).
With `CC(=CCCC1=CCC(C2=CC(=O)OC2O)OC1O)CCC1=C(C)CCCC1(C)C` (stereo not given) the entry was “inactive”.
Regarding `O=c1cccc2n1CC1CNC[C@H]2C1`, the Potency is 9350 nM (active).
In the case of `CCCC[N+]1(C)[C@H]2CC(OC(=O)[C@H](CO)c3ccccc3)C[C@H]1[C@H]1O[C@H]12` (stereo not given in full), the Potency entry was “inactive”.
With `COc1cc2cc(c1Cl)N(C)C(=O)C[C@H](OC(=O)C(C)C)[C@]1(C)O[C@H]1[C@H](C)[C@@H]1C[C@@](O)(NC(=O)O1)[C@H](OC)C=CC=C(C)C2` the entry was “inactive”; with `CC1=C(O)C(=O)C=C2C1=CC=C1[C@@]2(C)CC[C@@]2(C)[C@@H]3C[C@](C)(C(=O)O)CC[C@]3(C)CC[C@]12C`, 1050 nM (active).
In the case of `C[C@@]12OC(=O)[C@]1([C@@H](O)[C@@H]1C=CCCC1)NC(=O)[C@H]2CCCl`, the Potency was 18.7 nM (active).
As to `CCNC(=O)CC1N=C(c2ccc(Cl)cc2)c2cc(OC)ccc2-n2c(C)nnc21` (stereo not given), the Potency is 13200 nM (active).
For `CCCCCC[C@H]1C(=O)O[C@H](C)[C@H](NC(=O)c2cccc(NC=O)c2O)C(=O)O[C@@H](C)[C@@H]1OC(=O)CC(C)C`, the Potency is 469 nM (active).
The same measure for `Cc1ccccc1-n1c(Cn2cnc3c(N)ncnc32)nc2cccc(C)c2c1=O`: 264 nM (active); for `CN1[C@H]2CC(O)C[C@H]1[C@H]1O[C@H]12` (stereo not given in full): “inactive”; for `c1ccc(CCCN2CCN(CCOC(c3ccccc3)c3ccccc3)CC2)cc1`: “inactive”.
Turning to `C[C@H]([C@H](O)CCC(C)(C)O)[C@H]1CC[C@@]2(O)C3=CC(=O)[C@@H]4C[C@@H](O)[C@@H](O)C[C@]4(C)[C@@H]3CC[C@]12C`, the Potency result was “inactive”.
With `O=c1[nH]c2ccc(Cl)cc2c(N[C@@H]2CN3CCC2CC3)c1-c1nc2ccccc2[nH]1` the figure was 83.3 nM (active).
Take `NC1=NC(=O)N2CC12` (stereo not given): the Potency is 10500 nM (active).
Regarding `COc1ccc2c(c1)CN(C)CC2c1ccc(Cl)c(Cl)c1` (stereo not given), the Potency was 23500 nM (active).
For `O=C(N[C@@H](COc1ccc2[nH]c(=O)[nH]c2c1)c1ccccc1)c1cccn(Cc2ccc(F)c(F)c2)c1=O`, the Potency was 18700 nM (active).
The same measure for `CCOC(=O)Nc1ccc(NCc2ccc(F)cc2)cc1N`: 3320 nM (active); for `C[C@@H]1O[C@@H](O[C@@H]2C=C3CC[C@@H]4[C@@H](CC[C@]5(C)[C@H](c6ccc(=O)oc6)CC[C@@]45O)[C@@]3(C)CC2)[C@H](O)[C@H](O)[C@H]1O`: 7.4 nM (active).
As to `CCc1c(C(=O)C(N)=O)c2c(OCC(=O)O)cccc2n1Cc1ccccc1`, the Potency result is “inactive”.
For `CC[C@@]1(O)C(=O)OCc2c1cc1n(c2=O)Cc2cc3ccccc3nc2-1`, the Potency was 132 nM (active).
Take `N=c1c2c(-c3ccccc3)c(-c3ccccc3)n(Cc3ccccc3)c2ncn1C1CCC(O)CC1` (stereo not given): the Potency is 2640 nM (active).
Consider `CC[C@@H]1[C@@H](C)O[C@@](O)([C@@H](C)[C@H](O)[C@H](C)[C@H]2OC(=O)C=CC=C[C@@H](C)[C@@H]([C@@H](C)[C@@H](O)[C@H](C)[C@@]3(O)C[C@H](O[C@H]4C[C@H](O)[C@H](O)[C@H](C)O4)[C@H](CC)[C@@H](C)O3)OC(=O)C=CC=C[C@@H]2C)C[C@H]1O[C@H]1C[C@H](O)[C@H](O)[C@H](C)O1`, for which the Potency was 372 nM (active).
Consider `Cc1c(C(=O)c2cccc3ccccc23)c2cccc3c2n1[C@H](CN1CCOCC1)CO3`, for which the Potency was 7430 nM (active).
For the molecule `COc1ccc2c(c1)[C@]13CCCCC1C(C2)N(C)CC3` (stereo not given in full), the Potency entry is “inactive”.
`C1=C2CCCN[C@H]2[C@@H]2C[C@H]1[C@@H]1CCCCN1C2`: the Potency entry is “inactive”.
`COc1cc([C@@H]2c3cc4c(cc3[C@@H](O)C3COC(=O)C32)OCO4)cc(OC)c1O` (stereo not given in full): the Potency was 37.2 nM (active).
As to `CC1(N2CCC(n3c([C@@H]4CCCNC4)nc4ccccc43)CC2)CCCCCCC1`, the Potency was 7430 nM (active).
Turning to `CCNC(=O)C[C@@H]1N=C(c2ccc(Cl)cc2)c2cc(OC)ccc2-n2c(C)nnc21`, the Potency is 166 nM (active).
`Oc1ccc2c3c1O[C@H]1c4[nH]c5c(c4C[C@@]4(O)[C@@H](C2)N(CC2CC2)CC[C@]314)C[C@@]1(O)[C@H]2Cc3ccc(O)c4c3[C@@]1(CCN2CC1CC1)[C@H]5O4`: the Potency entry was “inactive”.
For `C#CC1(O)CCC2C3CCC4=CC(=O)CCC4(C)C3CCC21C` (stereo not given), the Potency entry is “inactive”.
The same measure for `COC(=O)[C@@H](N)CCCN=C(N)N[N+](=O)[O-]`: “inactive”; for `CC(O)=C(C#N)C(=O)Nc1cc(Br)ccc1Br`: 5900 nM (active).
Consider `Cc1ccccc1-n1c(Cn2ncc3c(N)ncnc32)nc2cccc(C)c2c1=O`, for which the Potency is 148 nM (active).
Regarding `CSCC[C@@H](NC(=O)[C@@H](Cc1ccccc1)NC(=O)CNC(=O)CNC(=O)[C@@H](N)Cc1ccc(O)cc1)C(=O)O`, the Potency result was “inactive”.
On to `CC(C)N(CCNC(=O)CN1CCCC1=O)C(C)C`, for which the Potency result was “inactive”.
`CC(C)(O)C(=O)Nc1ccc([N+](=O)[O-])c(C(F)(F)F)c1`: the Potency is 23500 nM (active).
As to `O=C(O)CNC(=O)c1c(O)c2ccccc2n(Cc2ccccc2)c1=O`, the Potency result is “inactive”.
The same measure for `O=C1C=CC[C@@H]2[C@H]3CCCN4CCC[C@@H](CN12)[C@@H]34`: “inactive”; for `Cc1c(C(=O)Nc2cccc(C(F)(F)F)c2)cc(-c2ccccc2)n1CCCN1CCOCC1`: 10500 nM (active).

The record behind these values is PubChem BioAssay (NCATS).
